High-throughput results as filed in PubChem.
RE007 growth inh: less growth of the S. pombe RE007 Vpr strain. S. pombe RE007 Vpr strain, BacTiter-Glo ATP luminescence, 24 h. Potency, µM (top dose mostly 92.2 µM), for inactives: top-dose activity change, negative = less growth, usual class: inhibitors. 360,000 tested, 0.21% active. AID 651644; active = well fitted falling curve with a large enough effect; inconclusive = small, poorly fitted or top-dose-only effect; inactive = no such curve, though single readings can be large or run the other way; also: potency is read from the fitted curve at half-maximal effect; % is scaled to controls: 0 for no effect and ±100 for the full control effect; nearly all actives have a fitted effect of over 50% in size
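Fission yeast strain RE007, carrying one chromosomally integrated HIV-1 vpr copy, was seeded at OD 0.01 in PMG+AL medium with 23 nL pinned compound. After 24 h at 30 °C and 99% humidity, viability was read by BacTiter-Glo luminescence.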
Giardia FBPA inh: Giardia lamblia aldolase inhibition; A8B2U2; purified Giardia FBPA; Potency, µM (top dose mostly 59.6 µM), without a hit: top-dose activity, negative = inhibition, hits mostly inhibitors; 290,000 tested, 0.71% active; AID 2451; also: potency is read from the fitted curve at half-maximal effect; % is scaled to controls: 0 for no effect and ±100 for the full control effect; nearly all actives have a fitted effect of over 55% in size
Target sequence (A8B2U2 whole entry, looked up): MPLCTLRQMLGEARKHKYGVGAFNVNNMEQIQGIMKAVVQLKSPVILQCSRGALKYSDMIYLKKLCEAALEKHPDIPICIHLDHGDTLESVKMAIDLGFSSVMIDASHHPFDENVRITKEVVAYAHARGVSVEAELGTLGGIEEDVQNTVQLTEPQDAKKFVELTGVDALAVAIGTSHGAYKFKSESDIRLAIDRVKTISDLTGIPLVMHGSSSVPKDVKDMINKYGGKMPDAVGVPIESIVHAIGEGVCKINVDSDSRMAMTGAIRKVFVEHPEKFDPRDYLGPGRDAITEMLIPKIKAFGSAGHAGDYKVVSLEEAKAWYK
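40 nM FBPA preincubated 10 min at RT with compound (up to 57.5 uM final), then substrate plus GAPDH/TPI/NAD/arsenate coupling and diaphorase/resazurin added. Fluorescence read after 20 min at RT, 525/598 nm.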
LmPK inhibitor: blocks Leishmania mexicana pyruvate kinase activity; purified LmPK, Kinase-Glo ATP luminescence, 1 h; Potency, µM (top dose mostly 57.5 µM), without a hit: at the highest dose activity change, negative = inhibition, hits mostly inhibitors; 290,000 tested, 0.37% active; also: potency is read from the fitted curve at half-maximal effect; % is scaled to controls: 0 for no effect and ±100 for the full control effect
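ATP generated from ADP (0.1 mM) and PEP (0.5 mM) by 0.1 nM LmPK over 1 h at room temperature (pH 7.2 imidazole buffer) was detected by coupled luciferase luminescence. Values were normalized to uninhibited and no-enzyme wells.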
Tb PYK inh: blocks Trypanosoma brucei pyruvate kinase; Q57TT1; TbPYK enzyme, Kinase-Glo Plus ATP luminescence, 45 min; Potency, µM (highest dose often 76.8 µM), for inactives: top-dose activity, negative = inhibition, actives largely listed as inhibitors; 410,000 tested, 0.12% active; AID 624173; also: potency is read from the fitted curve at half-maximal effect; % is scaled to controls: 0 for no effect and ±100 for the full control effect; nearly all actives have a fitted effect of over 50% in size
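ADP (130 uM final) triggers the TbPYK reaction after compound addition; incubation is 45 min at room temperature. Kinase-Glo Plus is then added and luminescence imaged. Normalized data are fitted to concentration-effect curves.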
CHX counter-1: counter-screen hit for Shiga toxin inhibitors, cycloheximide; max response, %; cell reporter, cycloheximide protein synthesis inhibition counterscreen; 300,000 tested, 12% active; in the data active = max response mostly above about 13%, no sharp cut-off; inactive = mostly below about 14%; also: read at 38.3 µM for the half of the compounds with a filed dose; 0% is about no effect
Shiga toxin inh: Shiga toxin inhibition; Vero cells, Shiga toxin protein synthesis inhibition reporter; inhibition, % at 38.7 µM; 290,000 tested, 9.2% active; AID 2315; in the data active = inhibition mostly above about 28%, no sharp cut-off; inactive = mostly below about 43%; also: 0% is about no effect
CHX counter-2: counter-screen for Shiga toxin inhibitors: cycloheximide protein synthesis block; shares compounds with Shiga toxin inh; Cycloheximide counterscreen, protein synthesis reporter, Shiga toxin assay; Potency, µM (highest dose often 38.3 µM), without a hit: top-dose activity (activation), usual class: activators; 510 tested, 3% active; AID 2318; calls by dose curve; also: potency is read from the fitted curve at half-maximal effect; 0% is about no effect
Numbers without * were called inactive; ? = inconclusive; · = not tested or not shown; + = active, no number; [ ] = dose if it differs, or a comment. Only a selection was taken, and hits are over-represented in it overall. Unless noted, calls follow the shape of the dose curve; as a rule, active = well fitted curve in the direction sought with a large enough effect; inconclusive = small, poorly fitted or top-dose-only effect, or another doubt; inactive = no such curve, though single readings can be large; an effect the other way counts as inactive or inconclusive.

SMILES | RE007 growth inh | Giardia FBPA inh | LmPK inhibitor | Tb PYK inh | CHX counter-1 | Shiga toxin inh | CHX counter-2
CC(C)(C)c1cc(CCC(=O)N2CCC2)cc(C(C)(C)C)c1O | -9% | · | -9% | 26% | 14 | 14* | 5%
Cc1ccc2c(c1)C(=O)OC(C(=O)Nc1ccccc1C(=O)O)C2 (configuration not stated) | · | · | · | -3% | · | · | ·
COc1ccc(NC(=O)c2ccccc2[N+](=O)[O-])cc1 | 3% | -2% | -3% | -13% | 5 | 40* | 5%
CO[C@H]1[C@H](O[C@H]2O[C@@H](C)[C@@H](O[C@@H]3C[C@](C)(O)[C@H](O)[C@H](C)O3)[C@@H](N(C)C)[C@@H]2O)[C@@H](CC=O)C[C@@H](C)[C@@H](O[C@H]2CC[C@H](N(C)C)[C@H](C)O2)/C=C\C=C/C[C@@H](C)OC(=O)C[C@H]1O | · | 1%[21.7 µM] | · | -5%[33.2 µM] | · | · | ·
CC(C)CC(=O)NC1(C(F)(F)F)C(=O)Nc2c1c(=O)[nH]c(=O)n2-c1ccccc1 (configuration not stated) | · | · | · | 1% | · | · | ·
COc1cc(/C=C/C(=O)c2ccc(C)c([N+](=O)[O-])c2)cc(OC)c1O | -23% | -12% | -3% | -22% | -1 | -6 | ·
O=C(NCc1ccccc1Cl)c1cnc2ccccc2n1 | -12% | -9% | 5% | -3% | -1 | 46* | 7%
Cc1cccc(NC(=O)C2CCCC2)c1 | 11% | -3% | 5% | 2% | -3 | 36* | 3%
CCN1C(=O)N[C@@H](c2ccccc2)[C@@H](C(=O)OC)[C@H]1C | -14% | 6%[12.9 µM] | -2%[11.5 µM] | -1% | · | · | ·
CCn1cc(C(=O)NCc2ccccc2Cl)cn1 | 27% | 11% | 10% | 2% | 8 | + | 0%
CCOc1ccc(CCNC(=O)CCn2c(=O)c3cccn3c3ccc(F)cc32)cc1OCC | · | · | · | 17% | · | · | ·
CC(=O)Nc1ccc(NC(=O)COC(=O)c2c3c(nc4ccccc24)CCN(Cc2ccccc2)C3)cc1 | 1% | -5% | -4% | -7% | 1 | 22* | -4%
O=c1c2ccccc2sc2nc(C3CCCCC3)n(Cc3ccco3)c(=O)c12 | 2% | -12% | -9% | -4% | 3 | 24* | -1%
Cn1c(=O)[nH]c(=O)c2cc(C(=O)c3cc(F)ccc3O)cnc21 | 1% | 2% | -4% | -2% | -3 | 7 | ·
CCC(=O)Nc1ccc(C(=O)NNC(=O)c2ccccc2)cc1 | 13% | 0% | -1% | -2% | 1 | 32* | 1%
COc1cc(/C=C/C2=NNC(=O)CC2)cc(OC)c1OC | 7% | 4% | 0% | 0% | -1 | 12 | ·
CCOC(=O)c1[nH]c(=S)n(Cc2ccccc2)c1C(=O)OCC | 3% | · | · | ? | · | · | ·
Nc1nc2ncc(C(=O)c3cc(F)ccc3O)cc2s1 | 6% | 0% | 11% | -2% | 12 | -5 | ·
CC(=O)NC(CC(C)C)C(=O)NC(Cc1ccccc1)C(=O)CCl (configuration not stated) | -6% | · | · | 7% | · | · | ·
O=C(Nc1cccc(S(=O)(=O)NC2=NCCC2)c1)c1cn(-c2ccccc2)nc1-c1ccc(F)cc1 | -2% | · | · | -9% | · | · | ·
COCCCn1c(=N)c(C(=O)NC2CCCCC2)cc2c(=O)n3cc(C)ccc3nc21 | · | · | · | 6% | · | · | ·
O=c1ccn2c(n1)SC(c1ccccc1)C2 (configuration not stated) | -4% | · | · | -6% | · | · | ·
Cc1ccnc(NC(=O)c2cccc([N+](=O)[O-])c2C)c1 | -15% | 1% | 0% | -7% | 16 | 51 | ·
CCN(CC)CCNC(=O)c1[nH]c2ccccc2c1Sc1ccc(Cl)cc1 | · | · | · | -3% | · | · | ·
CCOc1ccccc1NC(=O)CCS(=O)(=O)c1cccs1 | 3% | -12% | 6% | -8% | -3 | 126* | -2%
SMILES | RE007 growth inh | Giardia FBPA inh | LmPK inhibitor | Tb PYK inh | CHX counter-1 | Shiga toxin inh | CHX counter-2
Cc1ccc(C)c2c1cc(C)c1nnc(SCC(=O)c3cccs3)n12 | 14% | ? | ? | ? | -1 | -6 | ·
O=C(CCS(=O)(=O)c1cccs1)Nc1ccc(C(=O)NCc2cccs2)cc1 | -13% | 3% | 1% | 10% | 7 | 29* | -2%
COC(=O)[C@@]1(Cc2ccc(F)cc2)[C@H]2c3cc(C(=O)N4CCCC4)n(CCc4ccc(O)c(O)c4)c3C[C@H]2CN1C(=O)c1ccccc1 | · | -30% | -2% | · | 7 | 53* | 1%
Cc1cc(C)nc(N/N=C/c2ccco2)n1 | -10% | ? | -12% | 3% | -2 | -36 | ·
CC(=O)NC(c1ccccc1)c1nc(-c2ccc(Cl)cc2)cs1 (configuration not stated) | 7%[18.4 µM] | · | · | 0% | · | · | ·
COc1cc(C(=O)Nc2nc3c(s2)Cc2c(Br)ccc(OC)c2-3)cc(OC)c1OC | · | · | · | -10% | · | · | ·
CC(=O)c1cccc(NC(=O)c2ccc(NC(=O)CCS(=O)(=O)c3cccs3)cc2)c1 | 112% | -7% | -6% | 2% | -6 | 33* | 2%
COc1ccc(C)cc1NC(=O)c1ccc(S(=O)(=O)N2CCCCC2)cc1 | 3% | -9% | 4% | -1% | 5 | 25* | -2%
O=C(NCc1ccccc1)C1CCCC1 | · | -2% | -6% | · | 6 | 21* | 4%
Cc1ccc(C(=O)c2oc3ccccc3c2NC(=O)Cc2coc3cc(C)ccc23)cc1 | · | · | · | 0% | · | · | ·
CC1CC(C)C(=O)C(C(O)CC2CC(=O)NC(=O)C2)C1 (configuration not stated) | · | · | · | 3%[157 µM] | · | · | ·
CCCc1cc(=O)oc2cc(C)cc(OCC(=O)NCc3ccccn3)c12 | -1% | -7% | 5% | 6% | 12 | 122* | -3%
COc1ccc(NC(=O)Cn2c(=O)ccc3cc(S(=O)(=O)N4CCCC4)ccc32)cc1Cl | · | · | · | 0% | · | · | ·
CC1Cc2ccccc2N1Cc1cc(=O)n2ccsc2n1 (configuration not stated) | -4% | ? | 0% | -20% | 1 | 25* | 0%
CC1=NOC(=O)/C1=C\c1ccc(-c2cccc(Cl)c2)o1 | ? | -19% | 4% | -17% | 26 | 14 | ·
O=C(Cc1cccs1)Nc1ccc(-c2nnc(-c3ccco3)o2)cc1 | 17% | 0% | 3% | 6% | 12 | 49* | ?
CC(=O)c1c(C)oc2c1cc(NS(=O)(=O)c1ccc(Br)cc1)c1ccccc12 | · | · | · | 18% | · | · | ·
CCCCOC(=O)c1ccc(N=Nc2c(C)c(C#N)c(O)[nH]c2=O)cc1 | -8% | -14% | -1% | -1% | 8 | 47* | ?
Cc1nc(NCc2ccccc2)c2nc(-c3ccccc3)n(CCCN3CCOCC3)c2n1 | · | -9% | · | · | · | · | ·
COc1cccc(-c2noc(CCC(=O)NCCc3ccccc3)n2)c1 | -1% | -2% | 8% | 1% | 11 | 49* | 8%
